The values that follow come from PubChem BioAssay (NCI).

Compounds without any hit were thinned out: in the full panel of roughly 83,000, 20% have a hit.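 Single-concentration screen, 48 h exposure, 96-well plates. Endpoint: percent growth. Below 10 = active.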 Calls of active or inactive are those of the source.

The assay concerns T-47D breast. The assay is described as follows: NCI-60 one-dose screen, 48 h (100 = growth as untreated, 0 = no growth, -100 = all killed). To be noted: 10 µM. The protocol: Growth inhibition of the T-47D human tumor cell line is measured as a screen for anti-cancer activity. Cells are grown in 96 well plates and exposed to the test compound for 48 hours. Compounds are tested at a single concentration, which is 10^-5 M for most compounds. The reported endpoint is percent growth (GI% or GIPRCNT), where numbers from 0 - 100% represent growth inhibition, and numbers from -100% - 0 represent cell death. For example, a value of 40 represents 60% growth inhibition. A value of 0 means no net growth occurred over the course of the experiment. A value of -40 indicates 40% of cells at the beginning of the experiment died by the end of the experiment. A value of -100 means all cells are dead at the end of the experiment.
NCI-60 Human Tumor Cell Lines Screen was performed using the standard one-dose NCI protocol, which is described in more detail at https://dtp.cancer.gov/discovery_development/nci-60/default.htm.
Compounds with GIPRCNT values below 10 were considered active. Activity score was based on GIPRCNT using the following formula: […]
Score is 0 for GIPRCNT values of 100 or above, 50 for GIPRCNT values of 0, and 100 for GIPRCNT values of -100.
In the case of `Cn1cc(-c2cc(N)n3nc(-c4cn(C)c5ccccc45)cc3n2)c2cc(F)ccc21`, the growth was -50.1% (active). For the molecule `Cn1cc(-c2nc(N)nnc2-c2c[nH]c3ccccc23)c2cc(Br)cnc21`, the growth was 65.2% (inactive). The figure for `Cn1cc(-c2nnc(N)nc2-c2c[nH]c3ccccc23)c2cc(Br)cnc21` is 29.4% (inactive).

Take `CCOc1ccc(/C=N/NC(=O)Cn2nc(Cc3ccc(OC)cc3)c3onc(C)c3c2=O)cc1`: the growth is 16.3% (inactive). In the case of `O=C(CC(=O)Nc1ccc(Oc2ncnc3scc(Nc4n[nH]c(=S)s4)c23)cc1)Nc1ccc(Br)cc1` it was 86.3% (inactive).

`C#C[C@]1(O)CC[C@H]2[C@@H]3CC=C4c5sc(Nc6cc(C)cc(C)n6)nc5CC[C@]4(C)[C@H]3CC[C@@]21C`: the growth was -35.6% (active). The figure for `Nc1nnc(-c2c[nH]c3ncc(Br)cc23)c(-c2c[nH]c3ccc(Br)cc23)n1` is 37.4% (inactive); for `O=C(Nc1ccc(Oc2ncnc3scc(Nc4n[nH]c(=S)s4)c23)cc1)C1(C(=O)Nc2cccc(C(F)(F)F)c2)CC1` it is 86.7% (inactive); for `COc1ccc(NCc2cn(-c3ccc(C(=O)O)cc3)nc2-c2ccc(F)cc2)cc1C(F)(F)F` it is 47.5% (inactive). In the case of `CC1(C)CC(=O)C2=C(C1)N(Cc1ccc(C(=O)O)cc1)C1=C(C(=O)CC(C)(C)C1)C2c1ccc(Cl)cc1` it was 91.9% (inactive); in that of `O=C(Nc1ccc(OCC(=O)c2ccc(Cl)cc2)cc1)Nc1ccc(Cl)c(C(F)(F)F)c1`, 6.1% (active); in that of `O=C1NC2C=CC=CC2/C1=C1/SC(=S)N(C2CC(=O)N(c3ccc(Br)cc3)C2=O)C1=O` (stereo not given), 82.9% (inactive). In the case of `CCn1c(SCC(=O)Nc2ccc(-c3nc4ccccc4[nH]3)cc2)nc2ccccc2c1=O` it was -58.2% (active); in that of `Fc1ccc(/C=C/c2nc3ccccc3n3c(-c4ccc(Cl)cc4)nnc23)cc1`, 60.9% (inactive); in that of `O=C1NC(=S)S/C1=C\c1cn(-c2ccccc2)nc1-c1ccc([N+](=O)[O-])cc1`, 6.73% (active). On to `O=C(c1ccccc1)c1ccc2nc(-c3ccccc3Br)[nH]c2c1`, for which the growth is -59.3% (active). The figure for `Cc1ccc2c(c1)C(=O)/C(=C/c1ccc([N+](=O)[O-])cc1)S2` is 86.3% (inactive); for `Cc1ccc(COc2ccc(NC(=O)Nc3ccc(Cl)c(C(F)(F)F)c3)cc2)cc1` it is 33.7% (inactive).

As to `O=[N+]([O-])c1cccc(-c2nnc3c(/C=C/c4ccccc4O)nc4ccccc4n23)c1`, the growth is 26.3% (inactive). The figure for `COc1ccc(Cc2nn(CC(=O)N/N=C/c3ccc(Br)cc3)c(=O)c3c(C)noc23)cc1` is -1.9% (active); for `COc1cccc(C(=O)CSc2nc(-c3ccc(OCc4ccccc4)c(OC)c3)c(C#N)c(=O)[nH]2)c1` it is 90.7% (inactive). In the case of `COc1ccc(C(=O)COc2ccc(NC(=O)Nc3ccccc3)cc2)cc1` it was 65.6% (inactive). As to `CCOC(=O)C1=C(N)N(c2ccc(C)cc2)C2=C(C(=O)CC(C)(C)C2)C1c1ccccc1Br` (stereo not given), the growth was 69.6% (inactive).

On to `Cc1ccc(S(=O)(=O)N2CCN(S(=O)(=O)c3oc(-c4ccccc4)nc3C#N)CC2)cc1`, for which the growth was 60.8% (inactive). In the case of `O=C(CSc1nc2ccccc2c(=O)n1-c1ccc(Cl)cc1)Nc1ccc(-c2nc3ccccc3[nH]2)cc1` it was -68.5% (active); in that of `O=C(Nc1ccc(OCc2ccc(Cl)cc2)cc1)Nc1ccc(Cl)c(C(F)(F)F)c1`, 3.95% (active); in that of `COc1ccc(C2c3sc4ccc(C)cc4c3Oc3nc(N)nc(N)c32)cc1` (stereo not given), 61.3% (inactive).

For `COc1ccc(OC)c(-n2cc(C#N)c(N)c2C(=O)c2ccc(Cl)cc2Cl)c1`, the growth was 42.6% (inactive). In the case of `COc1ccc(C2OC[C@@]3(C)C4CC[C@]5(C)C(CC=C6C7CC(C)(C)CC[C@]7(C(=O)O)CC[C@]65C)[C@@]4(C)C[C@@H](O)[C@@H]3O2)cc1` (stereo not given in full) it was 88.5% (inactive); in that of `COc1cc(-c2nc3ccc(C)cc3[nH]2)ccc1OCc1nnc(-c2ccccc2Br)o1`, 28% (inactive); in that of `O=C(c1ccc(Cl)cc1)C(c1c[nH]c2ccccc12)c1c[nH]c2ccccc12`, -30.6% (active). The figure for `O=C1S/C(=C\c2ccc([N+](=O)[O-])cc2)C(=O)N1CCN1CCCCC1` is 95.6% (inactive); for `COc1ccc(C(=O)COc2ccc(NC(=O)Nc3ccc(Cl)c(C(F)(F)F)c3)cc2)cc1` it is 12.5% (inactive); for `Cn1cc(-c2nnc(N)nc2-c2c[nH]c3ccc(F)cc23)c2cc(Br)cnc21` it is 44.1% (inactive). With `Cn1cc(/C=C(/SS/C(=C/c2cn(C)c3cccc(C(=O)O)c23)C(=O)O)C(=O)O)c2c(C(=O)O)cccc21`, the growth is 101% (inactive).

On to `C#C[C@]1(O)CC[C@H]2[C@@H]3CC=C4c5sc(Nc6ccc(C(F)(F)F)cn6)nc5CC[C@]4(C)[C@H]3CC[C@@]21C`, for which the growth was 8.97% (active). The figure for `COc1cc2oc(-c3cccc(C(=O)Nc4ccc(Cl)cc4)c3)cc(=O)c2c(OCCN)c1OC` is -73.8% (active); for `Cc1cc(N=C2NC(=O)/C(=C/c3cc(C(C)(C)C)c(O)c(C(C)(C)C)c3)S2)n[nH]1` it is 3.32% (active). The figure for `COc1ccc2[nH]cc(-c3nc(N)nnc3-c3cn(C)c4ncc(Br)cc34)c2c1` is 48.5% (inactive); for `O=C(CN1CCN(c2ncnc3c2cnn3-c2ccccc2)CC1)Nc1ccc(Br)cc1` it is 41.6% (inactive).
